Drawing on PubChem BioAssay AID1345085 (National Center for Advancing Translational Sciences (NCATS), 2018), this text covers Potency for 33 compounds.

Structures are written as SMILES. Records with an inconclusive call do not appear. Calls of active or inactive are those of the source. Calls come from the whole dose curve; as a rule, active = well fitted cell-killing curve with a large enough effect; inconclusive = small, poorly fitted or top-dose-only effect, or effect the other way; inactive = no such curve, though single readings can be large or run the other way.
Potency is the fitted concentration of half-maximal effect.

The assay deals with C33A. The assay is described as follows: Confirmatory qHTS for gynecologic anti-cancer compounds from libraries of approved drugs and bioactive compounds. Note: nearly all actives have a fitted effect of over 55% in size. The note with it: gynecologic cancer cell panel viability, ATPlite luminescence, 48 h; series mostly up to 57.6 µM. Put shortly:
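1,000 cells/well; 16 h pre-incubation 37 C, 5% CO2; pin-transferred cpd in DMSO, 11 conc (1:3), 57.5 uM–0.977 nM; 48 h; ATPlite, 15 min RT; luminescence → IC50.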
With `CC(C)n1nc(-c2cc3cc(O)ccc3[nH]2)c2c(N)ncnc21`, the Potency was 3.06 µM (active).

Consider `COCCOc1nc(-c2ccc(Cl)c(Cl)c2)n(-c2ccc(NC(=O)CCl)cc2)n1`, for which the Potency is 4.32 µM (active).

For the compound `Cc1ccc(C(=O)N(CCCN)C(c2nc3cc(Cl)ccc3c(=O)n2Cc2ccccc2)C(C)C)cc1` (stereo not drawn), the Potency was 0.485 µM (active).

On to `Cn1cnc2c(F)c(Nc3ccc(Br)cc3F)c(C(=O)NOCCO)cc21`, for which the Potency result is “inactive”.

On to `C=CC(=O)Nc1cccc(Oc2nc(Nc3ccc(N4CCN(C)CC4)cc3)ncc2Cl)c1`, for which the Potency was 24.3 µM (active).

Turning to `N#CC1(c2cccc(C(=O)Nc3cc(Oc4ccc5nc(NC(=O)C6CC6)sc5n4)ccc3F)c2Cl)CC1`, the Potency entry is “inactive”.

For `Cc1cc(Nc2nc(N[C@@H](C)c3ncc(F)cn3)ncc2Cl)n[nH]1`, the Potency result is “inactive”.

As to `CN(C)CC/C=C1\c2ccccc2COc2ccccc21`, the Potency result was “inactive”.

Regarding `Cc1c(NC(=O)OCC2COCCN2)cn2ncnc(Nc3ccc4c(cnn4Cc4cccc(F)c4)c3)c12` (stereo not drawn), the Potency is 24.3 µM (active).

With `CN(C)CCC(CSc1ccccc1)Nc1ccc(S(=O)(=O)NC(=O)c2ccc(N3CCN(Cc4ccccc4-c4ccc(Cl)cc4)CC3)cc2)cc1[N+](=O)[O-]` (stereo not drawn), the Potency entry is “inactive”.

In the case of `CN(C)C/C=C/C(=O)Nc1cc2c(Nc3ccc(F)c(Cl)c3)ncnc2cc1OC1CCOC1` (stereo not drawn), the Potency is 6.85 µM (active).

In the case of `CNC(=O)c1nn(C)c2c1C(C)(C)Cc1cnc(Nc3ccc(N4CCN(C)CC4)cc3)nc1-2`, the Potency entry was “inactive”.

In the case of `CCc1nc(C(N)=O)c(Nc2ccc(N3CCC(N4CCN(C)CC4)CC3)c(OC)c2)nc1NC1CCOCC1`, the Potency entry was “inactive”.

As to `Cn1cnc2c(F)c(Nc3ccc(Br)cc3Cl)c(C(=O)NOCCO)cc21`, the Potency entry is “inactive”.

Consider `COc1cc(C(=O)N2CCC(N3CCN(C)CC3)CC2)ccc1Nc1ncc2c(n1)N(C)c1ccccc1C(=O)N2C`, for which the Potency entry is “inactive”.

Consider `CCCCc1oc2ccccc2c1C(=O)c1cc(I)c(OCCN(CC)CC)c(I)c1`, for which the Potency is 70.8 µM (active).

On to `CN(C)c1ccc2nc3ccc(=[N+](C)C)cc-3sc2c1`, for which the Potency was 21.7 µM (active).

For the compound `O=C(NOCC1CC1)c1ccc(F)c(F)c1Nc1ccc(I)cc1Cl`, the Potency result is “inactive”.

Turning to `CC(C)C[C@H](NC(=O)[C@H](Cc1ccccc1)NC(=O)c1cnccn1)B(O)O`, the Potency was 0.153 µM (active).

As to `CNc1nc(Nc2ccc(C(=O)N3CCOCC3)cc2OC)ncc1Cl`, the Potency entry was “inactive”.

In the case of `COc1cc2nccc(Oc3ccc(NC(=O)C4(C(=O)Nc5ccc(F)cc5)CC4)cc3)c2cc1OC`, the Potency was 15.3 µM (active).

With `COc1cc2c(Nc3ccc(NC(=O)c4ccccc4)cc3)ncnc2cc1OCCCN1CCOCC1`, the Potency is 27.3 µM (active).

Regarding `CCC1C(=O)N(C)c2cnc(Nc3ccc(C(=O)NC4CCC(N5CCN(CC6CC6)CC5)CC4)cc3OC)nc2N1C(C)C` (stereo not drawn), the Potency is 0.172 µM (active).

`CCN(CC)CCCC(C)Nc1ccnc2cc(Cl)ccc12` (stereo not drawn): the Potency result was “inactive”.

With `COc1cc2c(cc1-c1c(C)noc1C)ncc1[nH]c(=O)n(C(C)c3ccccn3)c12` (stereo not drawn), the Potency result was “inactive”.

For the compound `Cc1cc(Nc2cc(N3CCN(C)CC3)nc(Sc3ccc(NC(=O)C4CC4)cc3)n2)n[nH]1`, the Potency result was “inactive”.

Consider `O=C1c2c(O)ccc(O)c2C(=O)c2c(NCCNCCO)ccc(NCCNCCO)c21`, for which the Potency was 0.306 µM (active).

Consider `Cc1ccc(C(=O)N(CCCN)C(c2oc3cc(Cl)ccc3c(=O)c2Cc2ccccc2)C(C)C)cc1` (stereo not drawn), for which the Potency was 0.769 µM (active).

Consider `Cc1cc(C2CCCCC2)n(O)c(=O)c1`, for which the Potency is 7.03 µM (active).

On to `FC(F)(F)c1ccc(/C=C/c2nc(COc3ccc(CCCCn4ccnn4)cc3)co2)cc1`, for which the Potency entry was “inactive”.

For `Nc1cccc(-c2cc3c(Oc4cccc(O)c4)ncnc3[nH]2)c1`, the Potency result is “inactive”.

`CC(Oc1cc(-n2cnc3ccc(CN4CCN(C)CC4)cc32)sc1C(N)=O)c1ccccc1C(F)(F)F` (stereo not drawn): the Potency is 5.44 µM (active).

For `Cc1[nH]c2ccccc2c1CCNCc1ccc(/C=C/C(=O)NO)cc1`, the Potency was 0.243 µM (active).
